Data taken from PubChem BioAssay AID493170 (National Center for Advancing Translational Sciences (NCATS), 2011).
Inconclusive results are not listed. Unmarked numbers belong to inactive results. Calls of active or inactive are those of the source. Calls follow the shape of the dose curve; as a rule, active = well fitted inhibition curve with a large enough effect; inconclusive = small, poorly fitted or top-dose-only effect, or effect the other way; inactive = flat fitted curve, though single readings scatter.

molecular target: Ubiquitin carboxyl-terminal hydrolase 2 (Homo sapiens) (UniProt O75604); assay: Ub-rhodamine 110 based assay for inhibitors Ubiquitin-specific Protease USP2a; settings: USP2a Ub-rhodamine110 cleavage, fluorescence; series mostly up to 38.3 µM; activity change, negative = inhibition: at the top concentration; also: nearly all actives have a fitted effect of over 50% in size
Sequence (O75604 whole entry, looked up): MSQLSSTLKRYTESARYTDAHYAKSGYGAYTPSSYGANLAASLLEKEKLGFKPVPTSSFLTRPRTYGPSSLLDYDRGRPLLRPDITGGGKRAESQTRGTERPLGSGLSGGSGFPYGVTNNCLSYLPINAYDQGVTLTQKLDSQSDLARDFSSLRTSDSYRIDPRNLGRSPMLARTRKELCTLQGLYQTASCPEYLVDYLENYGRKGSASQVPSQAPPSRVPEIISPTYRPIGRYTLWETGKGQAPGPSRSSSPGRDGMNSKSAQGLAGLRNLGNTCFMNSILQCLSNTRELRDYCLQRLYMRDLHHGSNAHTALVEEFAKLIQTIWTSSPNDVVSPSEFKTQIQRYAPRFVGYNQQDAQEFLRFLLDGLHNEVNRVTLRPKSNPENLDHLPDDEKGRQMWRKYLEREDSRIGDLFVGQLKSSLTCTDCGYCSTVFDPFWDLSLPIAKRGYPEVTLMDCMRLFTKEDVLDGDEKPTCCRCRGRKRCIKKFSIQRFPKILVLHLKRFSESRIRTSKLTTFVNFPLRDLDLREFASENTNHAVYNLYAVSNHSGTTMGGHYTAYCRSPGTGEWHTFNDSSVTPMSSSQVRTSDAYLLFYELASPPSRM
From the text: NIH Molecular Libraries Probe Centers Network [MLPCN] NIH Chemical Genomics Center [NCGC] MLPCN Grant: XO1-MH079852-01 PI Name: Nicholson, Ben. Progenra Inc, Malvern, PA NCGC Assay Overview: Homeostasis of cellular proteins is maintained through a combination of synthesis and degradation. The pathway that accounts for the majority of protein degradation is the ubiquitin-proteasomal pathway. Ubiquitin (Ub) is highly conserved in all cells and the generation of a multi-Ub chain typically targets proteins for degradation by the proteasome. However, ubiquitination is highly reversible and dynamic. Deubiquitination, the reverse process, is catalyzed through the action of enzymes referred to as isopeptidases or deubiquitinating enzymes (DUBs). This group of enzymes is collectively responsible for maintaining adequate pools of free ubiquitin and regulating the ubiquitination status of cellular proteins. The class of DUBs referred to as the ubiquitin-specific proteases (USP) family functions endoproteolytically to cleave Ub chains from a wide range of protein substrates. USP2a deubiquitinates fatty acid synthase (FASN) which has recently been identified as an emerging oncology target. To identify inhibitors of USP2a a cell-free assay was employed. This assay measures cleavage of a profluorescent substrate (Ub-Rhodamine 110; Boston Biochem Cat#: U-555) by USP2a. The assay gives a fluorescent read-out at excitation/emission wavelengths of 485/531. The USP2a enzyme was provided by Progenra, Inc. licensed for sale by LifeSensors, Inc.
NCGC Assay Protocol: The assay buffer, prepared fresh at the day of the assay, contains 20mM Tris-HCl pH 8.0, 2mM CaCl2, 2mM beta-Mercaptoethanol, 0.05% CHAPS. 3uL of 10 nM (5 nM final) USP2a, was dispensed into a medium-binding black solid Kalypsys 1,536 well plate using the Kalypsys dispenser. The assay plate was then pinned with 23nL compounds in DMSO with a Kalypsys pintool in columns 5-48 (0.3% final DMSO concentration). The negative control was buffer/DMSO only in column 3. The assay plate is incubated at RT for 30min. Subsequently, 3uL of 300 nM Ub-Rhod110 (150 nM final) was dispensed into the plate using a Kalypsys dispenser. Plates were read after every minute for 7 min on a ViewLux (Perkin Elmer) plate reader using the following wavelengths: Ex 485nm /Em 531nm. Data were normalized to the AC100 inhibition (buffer alone). Concentration-response curves were fitted to the normalized data and the concentration-response curves were then classified based on curve quality (r2), response magnitude and degree of measured activity. The time zero reading was used to flag fluorescence artifacts.
% is scaled to controls: 0 for no effect and ±100 for the full control effect; potency is read from the fitted curve at half-maximal effect.

SMILES	activity change, negative = inhibition [%]	Potency
COc1ccc2[nH]c(=O)c(CN(Cc3ccco3)Cc3nnnn3Cc3ccccc3)cc2c1	2.9	
CC(NC(=O)COc1ccccc1-c1ccccc1)c1ccccc1 (stereo not given)	-12.3	
O=C(COc1ccccc1)NCCSc1ccccc1	4.88	
CC1=C(C(=O)OC(C)C)C(C)C(C(=O)OC(C)C)=C(C)N1	-4.29	
Cc1cc(C)c(NC(=O)C[N+](C)(C)CC(O)COc2cccc3ccccc23)c(C)c1 (stereo not given)	-7.77	
CC(C)(C)CC(C)(C)NCC(=O)Nc1c2c(nc3ccccc13)CCC2	-5.64	
Cc1ccc(S(=O)(=O)N2[C@@H](c3ccc(C(C)(C)C)cc3)C(C(=O)O)=CC[C@H]2c2ccc(C(C)C)cc2)cc1		3.98 µM (active)
Cc1cc(C(=O)OCC(=O)c2cccc([N+](=O)[O-])c2)c2cccc(C)c2n1		10 µM (active)
CSc1cccc(NC(=O)c2ccccc2N(C)S(C)(=O)=O)c1	1.08	
COc1ccccc1C(=O)n1nc(-c2cccnc2)nc1NCc1ccccc1	-20.8	
Cc1cc(NC(=O)CN2C(=O)NC3(CCCCC3C)C2=O)no1 (stereo not given)	4.44	
COc1ccc(/C=C\C(=O)O[C@@H]2C(O)C(O[C@@H]3OC(C)[C@H](O[C@@H]4OCC(O[C@H]5O[C@H](CO)[C@@H](O)C(O)C5O)C(O)C4O)C(O)C3O)[C@H](OC(=O)[C@]34CCC(C)(C)C[C@@H]3C3=CCC5[C@@]6(C)CC(O)C(O[C@@H]7OC(CO)C(O)[C@H](O)[C@H]7O)[C@@](C)(C(=O)O)C6CC[C@@]5(C)[C@]3(CO)CC4)O[C@H]2C)cc1 (stereo not given in full)	-12.9	
Cn1ccc(=Nc2ccc(NC(=O)c3ccc(N=c4ccn(C)c5ccc([N+](=O)[O-])cc45)cc3)cc2)cc1	0.599	
COc1cc(/C=C/[N+](=O)[O-])ccc1OCc1cccc(C(=O)O)c1	-20.5	
CC(=O)Nc1ccc(NC(=O)[C@@H](NC(=O)c2cccc(C)c2)C(C)C)cc1	-2.39	
C=C(CCC(=O)c1ccccc1)C(=O)c1ccccc1	-13.8	
COc1ccccc1N1CCN(c2cc(C)nc3nc(C)nn23)CC1	-3.98	
Cc1ccc(-c2c(C)n([O-])c3c([n+]2=O)CCC3)o1	-2.02	
Cc1ccc(CNC(=O)CCNS(=O)(=O)c2ccc(C)cc2)cc1	-6.2	
Cc1ccc(NC(=O)COC(=O)c2ccc(NC(=O)CC#N)cc2)cc1S(=O)(=O)N1CCOCC1		10 µM (active)

SMILES	activity change, negative = inhibition [%]	Potency
O=C1c2ccccc2C(=O)N1CCCCn1c(=O)oc2ccccc21	-7.54	
O=C(CSCCO)Nc1cccc2ccccc12	-9.63	
O=C(CSc1nnc(SCc2ccccc2)s1)N/N=C/c1c[nH]c2ccccc12		10 µM (active)
Cc1ccc(C(=O)N(C)CC(=O)Nc2cccc(C)c2C)o1	-0.589	
CCOc1ccc(C=NNc2ccc(S(=O)(=O)Nc3ccccc3C(=O)O)cc2[N+](=O)[O-])cc1		2.82 µM (active)
Cc1csc(NC(=O)CCn2c(=O)sc3ccccc32)n1	-7.06	
COc1ccc(NC(=S)NC(=O)/C=C/c2ccco2)cc1	-1.65	
CC(C)(C)NC(=O)C(c1ccco1)N(C(=O)c1ccc(CN2CCOCC2)o1)c1ccccc1 (stereo not given)	-10.5	
CSCCC(NC(=O)c1cc(C(C)(C)C)oc1C)C(=O)O (stereo not given)	-9.93	
Cc1ccc([C@@H]2CC=C(C(=O)O)[C@H](c3ccc(C(C)(C)C)cc3)N2S(=O)(=O)c2ccc(C)cc2)cc1		10 µM (active)
O=C(CC1Oc2ccccc2NC1=O)NCc1ccc(Cl)cc1 (stereo not given)	-16.5	
CC(C)C(C(=O)O)N1C(=O)/C(=C/C=C/c2ccco2)SC1=S (stereo not given)		5.01 µM (active)
O=C(NCc1ccccc1)C1CCC1	-0.863	
CCc1c(O)nc(SCC(=O)Nc2ccccc2OC)[nH]c1=O	-2.13	
Cn1nc(CC(=O)NCc2ccc(F)cc2)c2ccccc2c1=O	-3.88	
Cc1cc(C(=O)Nc2ccccc2N2CCOCC2)c2ccccc2n1	-9.38	
COCCNCC(=O)N1CCCCCC1	-3.07	
Cc1cc(C(=O)CSc2nnc(Nc3ccccc3F)s2)c(C)n1CC1CCCO1 (stereo not given)	-19.4	
COc1cc(NC(=O)COC(=O)CSc2ccccc2F)c(C)cc1[N+](=O)[O-]	0.907	
CCOc1ccccc1C(=O)NC1CC2CCCC(C1)N2C1CC1 (stereo not given)	4.05	
